# Sampled rows, rich in hits. Any-hit rate of the full collection: about 2.2%.
# Arbovirus inh: blocks arbovirus infection; arbovirus infection cell-based antiviral screen; inhibition, % at 10 µM; actives 0.37% (n = 200,000); AID 1251; in the data active = inhibition above about 30%
# HMGR II inh: blocks class II HMG-CoA reductase of Enterococcus faecalis | purified E. faecalis HMGR, NADPH absorbance 340 nm kinetic | inhibition, % at 10 µM | actives 0.41% (n = 190,000);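 active = inhibition above a set limit, the median over all tested compounds plus 3 SD, cut at about 9.5% in these data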;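 also: enzyme runs in reverse so mevalonate oxidation gives rising NADPH absorbance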
# NCF1 inh: p47phox (human) inhibition. P14598. p47phox/p22phox peptide binding, fluorescence polarization, 2 h. inhibition, % at 24.7 µM. actives 0.53% (n = 220,000). AID 1274;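 active = inhibition above about 30%, limit read from the data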
# Target sequence (P14598 whole entry, looked up): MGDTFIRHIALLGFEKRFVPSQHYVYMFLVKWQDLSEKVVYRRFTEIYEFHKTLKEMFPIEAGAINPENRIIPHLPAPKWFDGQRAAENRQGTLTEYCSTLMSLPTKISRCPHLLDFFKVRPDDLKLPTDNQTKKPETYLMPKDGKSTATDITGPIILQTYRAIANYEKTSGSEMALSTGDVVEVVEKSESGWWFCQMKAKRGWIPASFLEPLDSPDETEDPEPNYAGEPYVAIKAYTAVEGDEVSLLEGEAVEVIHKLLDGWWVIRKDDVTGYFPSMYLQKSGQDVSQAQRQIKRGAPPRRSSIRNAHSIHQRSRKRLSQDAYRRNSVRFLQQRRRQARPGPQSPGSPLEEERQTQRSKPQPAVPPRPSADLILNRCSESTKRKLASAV
# Redox H2O2 prof: compounds producing H2O2 with reducing agent – biochemical, NIH compound library profiling, artefact control for MLSCN library redox annotation, primary screen | actives 0.03% (n = 200,000) | DTT-dependent redox cycling H2O2, phenol red/HRP absorbance; 100% = 100 µM peroxide control, 0% = buffer | activation, % at 10 µM | AID 878;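 active = activation of at least 50% relative to the plate's high and low controls in the primary single-dose screen; inactive = activation below 50%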;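 also: compound incubated with DTT at 0.8 mM final as the reducing agent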
# Ins promoter up: MIN6 insulin promoter up-regulation | actives 0.3% (n = 190,000) | MIN6 insulin promoter-GFP reporter, high-content imaging; stronger effect = higher value | z-score at 5 µM;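 active = z-score above 3 at 5 µM with at least 500 cells counted in the well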
# Autophagy mod: alters autophagy in cells. actives 0.98% (n = 190,000). AID 463193. MEF GFP-LC3 puncta imaging; test concentration mostly 10 µM. calls only at 10 µM (by protocol);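 active = percentage of spot-positive cells more than 3 SD above its plate mean, without a fluorescence outlier flag or 80% toxicity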
# Hits are given with their value; i = inactive; nt = not tested or not shown; + = active, no number.
SMILES,Arbovirus inh,HMGR II inh,NCF1 inh,Redox H2O2 prof,Ins promoter up,Autophagy mod
CCOC(=O)c1c(NC(=O)CN2C(=O)NC(C)(c3ccccc3)C2=O)sc(C)c1C (centres undefined),i,i,i,i,i,+
O=C(N/N=C/c1ccc(O)cc1)c1ccc(COc2cc(Cl)ccc2Cl)o1,i,12,i,i,i,i
O=C(O)CCn1nnc2ccccc21,nt,nt,i,nt,i,nt
Cc1nn(C)c(C)c1S(=O)(=O)N(CC(=O)N1CCc2ccccc2C1)c1ccc(C(C)C)cc1,i,i,i,i,i,i
O=C1OCC=C1NNC(=O)c1cccnc1,i,i,+,i,i,i
COc1ccc(CNCC(O)(c2ccc(F)cc2)c2ccc(F)cc2)cc1,i,i,i,i,i,+
CCN(CC)c1ccc(C=NCCc2ccc(S(N)(=O)=O)cc2)cc1,i,i,i,i,i,i
O=C(CSc1nnc(SCc2ccccc2Cl)s1)N/N=C/c1c[nH]c2ccccc12,i,i,i,i,i,i
O=C(O)c1cccc(-n2cccc2/C=C2/NC(=O)N(c3ccc(Cl)cc3)C2=O)c1,32,10,i,i,i,i
Oc1ccccc1-c1cc(-c2ccccc2)no1,i,i,i,i,i,i
CCN(CC)S(=O)(=O)c1cc([N+](=O)[O-])ccc1N=Nc1c(O)[nH]c2ccccc12,i,i,i,i,nt,+
COc1ccc(N)c2c1C(=O)c1ccccc1C2=O,i,i,i,i,nt,i
Cc1cc(C)c(C(=O)COC(=O)c2cc([N+](=O)[O-])ccc2NCCO)cc1C,i,i,i,i,i,i
CCOC(=O)C(=NC(C)CC)NNc1ccc(Br)cc1 (centres undefined),i,i,i,i,i,i
CCOc1ccccc1C(=O)NCc1ccc2c(c1)OCO2,i,i,i,i,i,i
CCOc1ccc2nc(N3C(=O)/C(=C/c4ccc(Cl)cc4)NC3=S)sc2c1,i,i,i,i,i,+
COc1ccc(CNC(=O)CCn2c(=O)oc3ccccc32)cc1,i,i,i,i,i,i
Cc1cccc2cc(C#N)c(SCCN3CCCCC3)nc12,nt,nt,nt,i,nt,+
COc1ccc(C(=O)c2sc3nc(-c4ccc(OC)cc4)ccc3c2N)cc1,i,i,i,i,i,+
Cc1ccc2nc(SCC(=O)NNC(=O)c3ccccc3)[nH]c2c1,i,i,i,i,i,i
CCc1nnc(NC(=O)c2ccc(S(=O)(=O)N3CCOCC3)cc2)s1,i,i,i,i,i,i
O=C(Nc1ccc(F)cc1)C1CC(=O)n2cnnc2N1 (centres undefined),i,9.7,i,i,i,i
CC(=O)[C@@]1(O)CC[C@H]2[C@@H]3CCC4=CC(=O)CC[C@]4(C)[C@H]3CC[C@@]21C,i,12,i,i,nt,i
Cc1cc2c(cc(C(=O)OCC(=O)NCc3cccs3)n2C(C)C)o1,i,i,i,i,i,+
Cc1nonc1NC(=O)CSc1nc2c(C)cccc2cc1C#N,i,i,i,i,nt,+
SMILES,Arbovirus inh,HMGR II inh,NCF1 inh,Redox H2O2 prof,Ins promoter up,Autophagy mod
CN(C)CC(C)(C)CNS(=O)(=O)CC12CCC(CC1=O)C2(C)C (centres undefined),i,i,i,i,i,i
CC(=O)C1=C(C)NC(SCC(=O)c2ccccc2)=C(C#N)C1c1ccco1 (centres undefined),i,i,i,i,i,i
Cc1cc2ncn(C3CC(=O)N(Cc4ccc(N5CCCC5=O)cc4)C3=O)c2cc1C (centres undefined),i,i,i,i,i,nt
COc1cccc(NC(=O)Cn2c(-c3cncs3)nc3ccccc32)c1,i,i,i,i,5.3,i
Cc1ccc(NC(=O)N(Cc2nc3ccccc3c(=O)[nH]2)Cc2cccs2)cc1,i,i,i,i,i,i
COc1ccc(CNC(=S)N2CCN(Cc3ccccc3)CC2)cc1,nt,nt,i,nt,i,nt
COc1ccc(Nc2nc3c(C)cccc3cc2C#N)c(OC)c1,i,i,i,i,i,+
COc1nnc(OC)c2ccccc12,i,i,i,i,i,i
CC(/C=N/NC(=O)c1ccncc1)=C\c1ccc(C(C)C)cc1,i,i,i,i,3.2,i
O=C(CSc1ncn[nH]1)NCc1ccccc1,i,i,i,i,5.4,i
Cc1ccnc(N/C=C(\C#N)c2nc(-c3cccc(Br)c3)cs2)c1,i,i,i,i,nt,+
Cc1cc(N/N=C/c2ccc([N+](=O)[O-])o2)nc2ccccc12,i,i,i,i,nt,+
CCC(=O)Nc1nc(-c2ccccc2)ns1,i,i,i,i,nt,i
C=CCOC(=O)c1cc(-c2ccc(/C=C3\C(=O)NC(=O)C(C#N)=C3C)o2)ccc1Cl,i,i,39,i,i,i
Fc1cccc(Cl)c1CSc1nnc2ccccn12,i,i,i,i,i,i
COc1ccc(C2C(C(=O)Nc3ccccc3OC)=C(C)Nc3ncnn32)cc1 (centres undefined),i,i,i,i,i,+
O=C(NCc1cccc(Cl)c1)c1ccc2nc[nH]c2c1,i,i,i,i,i,i
O=C(/C=C/c1ccccc1)OCc1cnc(Cl)s1,i,i,i,i,i,i
O=C(Cc1nnc(NC(=O)Nc2ccccc2F)s1)NCc1ccccc1,nt,nt,i,nt,nt,nt
Cc1onc(-c2ccccc2)c1C(=O)Nc1ccc(S(=O)(=O)NC(C)(C)C)cc1,i,i,i,i,i,i
CCc1nc(N)nc(N)c1-c1ccc(Cl)cc1,i,15,i,i,nt,i
CC(C)(C)OC(=O)N1CCC(c2cc(=O)n3[nH]cc(C(=O)Nc4ccc(F)c(Cl)c4)c3n2)CC1,nt,nt,i,nt,i,nt
Cc1ccc(CSc2nnc(SCC(=O)N/N=C/c3c[nH]c4ccccc34)s2)cc1,i,i,39,i,nt,i
COc1cc(S(=O)(=O)Nc2ccccc2C)ccc1NC(=O)c1ccncc1,i,16,i,i,i,i
N#Cc1c2c(c(-c3ccccc3Cl)[nH]c1=S)CCCC2,i,24,i,i,i,i
SMILES,Arbovirus inh,HMGR II inh,NCF1 inh,Redox H2O2 prof,Ins promoter up,Autophagy mod
Cc1cc2ccccn2c1C(=O)c1cccc([N+](=O)[O-])c1,i,i,i,i,i,i
N#CC(C(=O)NC1CCCCC1)c1nc2ccccc2nc1N1CCN(c2ccc(F)cc2)CC1 (centres undefined),i,i,i,i,i,+
COc1ccc(C(=O)N(C)c2c(C)n(C)n(-c3ccccc3)c2=O)cc1OC,i,i,i,i,i,+
Fc1ccccc1N1CCN(Cc2nc(-c3ccc(Cl)cc3Cl)no2)CC1,31,i,i,i,i,i
CCc1nc2ccccc2c2nc3ccccc3n12,i,i,i,i,i,i
Cc1ccc(C(=O)OCC(=O)NCc2cccs2)c(C)c1,i,i,i,i,i,+
CC(=O)Nc1nc(-c2ccc(Cl)cc2)ns1,i,i,i,i,i,+
Cc1ccc(S(=O)(=O)c2cccc(S(=O)(=O)N3CCCC3)c2)cc1S(=O)(=O)N1CCCC1,i,i,i,i,3,i
CCCOC(=O)c1cc(-c2ccc(/C=C3/C(=O)N(C)C(=O)C(C#N)=C3C)o2)ccc1Cl,nt,nt,nt,i,nt,i

# Screening results (PubChem BioAssay)
